According to PubChem BioAssay AID920 (The Scripps Research Institute Molecular Screening Center, 2007):
Out of some 200,000 compounds screened, about 700 (0.35%) were called active.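 The calls were made as follows: active = inhibition above a set limit, the mean inhibition across all tested compounds plus 3 SD (cut at about 34% in these data); inactive = the rest.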 The full list was thinned out, with actives kept by preference.

Experiment: STAT1 signaling inhibitors, primary screen, cell-based, HTS, luciferase reporter (AID 920);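 also: 0% = IFN-gamma with DMSO and 100% = IFN-gamma with 300 µM nifuroxazide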
Conditions: NIH 3T3 STAT1-luciferase reporter, IFN-gamma, luminescence; at 5.5 µM; stronger effect = higher value

Structure (SMILES) | inhibition
NS(=O)(=O)c1ccc(N2C(=O)C3C4CC(C(Br)C4Br)C3C2=O)cc1 (stereo not drawn) | 2.56% (inactive)
O=C(c1cn(-c2ccccc2)nc1-c1cc2ccccc2oc1=O)N1CCOCC1 | 2.66% (inactive)
O=C(Nc1cccc([N+](=O)[O-])c1)Nc1ccc(Cl)cn1 | -18.6% (inactive)
Cn1cc([N+](=O)[O-])c(C(=O)Nc2cnn(Cc3ccc(F)cc3)c2)n1 | 20.5% (inactive)
CC(=O)c1c(C)[nH]c(C(=O)OCC(=O)Nc2sc3c(c2C#N)CCCC3)c1C | -6.37% (inactive)
COc1ccc(/C=N/NC(=O)c2ccccc2)cc1OS(=O)(=O)c1ccccc1 | 6.31% (inactive)
COC(=O)C1=CN(Cc2ccc(OC)c(OC)c2)C=C(C(=O)OC)C1c1cccs1 | 59.2% (active)
CN1c2ccccc2-c2nc3ccccc3n2C1c1ccco1 (stereo not drawn) | -3.93% (inactive)
CCOC(=O)C1CCN(c2ncnc3c2oc2ccc(Br)cc23)CC1 | -3.28% (inactive)
Cc1ccccc1-n1cc(CNC(=O)CC2C(=O)NCCN2C/C=C/c2ccccc2)cn1 (stereo not drawn) | -1.08% (inactive)
CS(=O)(=O)N1CCC(C(=O)N2CCN(c3ccccc3)CC2)CC1 | 7.02% (inactive)
Cc1cc(C)n(CCNC(=O)CC2C(=O)NCCN2Cc2ccc(C)o2)n1 (stereo not drawn) | 4.76% (inactive)
CC1CC(C)CN(C(=O)CSc2ccsc2[N+](=O)[O-])C1 (stereo not drawn) | 1.9% (inactive)
CCC(C)Sc1nnc(-c2c[nH]c3ccccc23)n1CCOC (stereo not drawn) | 3.54% (inactive)
COc1ccc(N2CCN(C(=O)c3ccc4c(Cl)c5c(nc4c3)CCCC5)CC2)cc1 | 1.44% (inactive)
Cc1ccc(C(=O)Cn2cccn2)cc1 | -6.86% (inactive)
COc1ccc(CCC(=O)OCC(=O)Nc2ccc(C)c(S(=O)(=O)N(C)C)c2)cc1 | 1.53% (inactive)
O=c1c2ccccc2nc2n1C1(CCCCC1)Cc1ccccc1-2 | -5.21% (inactive)
CCNC(=S)NNC(=O)c1ccc2ncccc2c1 | -9.62% (inactive)
COc1ccc(C(=O)/C=C/Nc2ccccn2)cc1 | 82.5% (active)
Cc1cc(O)c(NC(=O)c2ccc(C)c([N+](=O)[O-])c2)cc1C | -3.86% (inactive)
CN(Cc1cccnc1)C(=O)c1cc(COc2ccc3ncccc3c2)on1 | 34.3% (active)
CCc1ccc2oc(-c3ccc(N)cc3)nc2c1 | 34.5% (active)
COc1ccc(-c2nc(-c3ccccc3)no2)c(OC)c1 | 60.8% (active)
CCc1[nH]nc(C(=O)N2CCCC(CNS(=O)(=O)c3cccs3)C2)c1C (stereo not drawn) | 0.5% (inactive)

Structure (SMILES) | inhibition
Cn1c(=O)n(C)c2cc(C(=O)Nc3ccc4c(c3)OCO4)ccc21 | 35.6% (active)
COc1cc(SC)ccc1C(=O)Nc1cc(C)ccn1 | -2.53% (inactive)
COc1cc(SC)ccc1C(=O)Nc1nc(C)cs1 | 93.3% (active)
Oc1ccc(-c2nncn2-c2ccccc2)cc1 | -0.73% (inactive)
Fc1ccc2[nH]c3c(N4CCSCC4)ncnc3c2c1 | 25.6% (inactive)
COc1ccc(C(=O)Nc2ccc3c(c2)OCO3)cc1OC | -0.74% (inactive)
CN(C)S(=O)(=O)c1cccc(NC(=S)N/N=C/C(=O)c2ccccc2)c1 | -1.89% (inactive)
Cc1cccc(N2CCN(c3ccc(NC(=O)/C=C\C(=O)O)cc3)CC2)c1 | 1.29% (inactive)
O=C(CN1C(=O)c2ccccc2S1(=O)=O)N1CCc2ccccc21 | 61.3% (active)
CCNC(=O)COc1cc(C)c(Br)c(C)c1 | -0.94% (inactive)
Cn1cccc1-c1nc2ccccc2n1C | -1.19% (inactive)
O=C1c2ccccc2NC(c2ccccn2)N1NS(=O)(=O)c1ccccc1 (stereo not drawn) | -5.92% (inactive)
CCCNC(=O)c1c(N)n(-c2ccc(S(N)(=O)=O)cc2)c2nc3ccccc3nc12 | -1.16% (inactive)
CCOc1ccc2c(c1)C(c1ccc(C)cc1)=NNC(c1ccc(C)cc1)=N2 | -36.9% (inactive)
Cc1cc([N+](=O)[O-])nn1Cc1ccc(F)cc1 | 6.91% (inactive)
O=C(/C=C/c1ccccc1[N+](=O)[O-])NCC1CCCO1 (stereo not drawn) | -5.46% (inactive)
CCCCCC(=O)Nc1ccc2oc(-c3ccncc3)nc2c1 | -3.9% (inactive)
CCc1ccc(-c2nn(-c3ccccc3)cc2CSC(=N)N)cc1 | -3.6% (inactive)
CCOC(=O)N1CCN(C(=O)C2CCN(c3ncnc4c3sc3cccc(F)c34)CC2)CC1 | 37.1% (active)
CCCCOc1ccc(C(=O)NCC(=O)OCC(=O)N2CCN(S(=O)(=O)c3ccc(C)cc3C)CC2)cc1 | -1.91% (inactive)
COc1ccc2nc(Nc3nc4cc5c(cc4s3)OCCO5)sc2c1 | -15.9% (inactive)
Cc1ccsc1C(=O)OCC(=O)c1cc2ccccc2o1 | -6.53% (inactive)
Cc1ccc(-c2nc(-c3cccnc3)sc2CC(=O)Nc2ccc(C)c(Cl)c2)cc1 | 13.7% (inactive)
CCN(C(=O)c1ccc(Br)cc1)c1ccccc1 | 12.3% (inactive)
CSC(=S)N/N=C/c1c[nH]c2ccccc12 | -6.4% (inactive)

Structure (SMILES) | inhibition
CC(=O)c1cc(C#N)c(N2CCCCC2)nc1C | 2.46% (inactive)
CCN(CC)C(=O)CN(c1cccc([N+](=O)[O-])c1)S(=O)(=O)c1ccccc1 | 3.4% (inactive)
COc1cc2c(cc1O)[C@H](Cc1ccc(Oc3cc(C[C@@H]4NCCc5cc(OC)c(O)cc54)ccc3O)cc1)NCC2 | 5.62% (inactive)
Cc1noc(C)c1COc1cccc(C(=O)Nc2cccnc2)c1 | 2.53% (inactive)
Clc1ccc2nc(CSc3ccccc3)cn2c1 | 35.4% (active)
O=C(CC1SC(=Nc2ccccc2F)N(CCN2CCOCC2)C1=O)Nc1ccc(F)cc1F (stereo not drawn) | 2.14% (inactive)
CCc1ccc(NC(=O)Nc2ccncc2)cc1 | -10.4% (inactive)
Cc1cccc(C(=O)Nc2ccc3c(c2)C(=O)N(CC(C)C)C3=O)c1 | -24.8% (inactive)
CC1CC(C)(C)NC(=S)N1CCC(=O)N1CCN(Cc2ccccc2)CC1 (stereo not drawn) | -1.54% (inactive)
S=C(Nc1ccc(Br)cc1Cl)N1CCC2(CC1)OCCO2 | -18.2% (inactive)
CC(=O)c1ccc(N2CCN(CC(=O)Nc3ccccc3N3CCOCC3)CC2)cc1 | 15% (inactive)
CCc1cc2c(NC3CCCC3)ncnc2s1 | 22.1% (inactive)
COc1ccc(-c2noc(-c3cccc(OC)c3OC)n2)cc1OC | -49.2% (inactive)
Cc1nnc(CN(C)Cc2cn[nH]c2-c2ccc(-c3ccccc3)cc2)o1 | -18.1% (inactive)
COc1ccc(C2c3c(C)nn(-c4ccccc4)c3NC(=O)N2c2ccccc2)cc1 (stereo not drawn) | -3.45% (inactive)
Cc1cccc(NC(=O)c2ccc3ccccc3n2)n1 | -31.6% (inactive)
Cc1ccc(-c2cn3cc([N+](=O)[O-])ccc3n2)cc1 | -37.1% (inactive)
COc1ccc(-c2csc(Nc3ccccn3)n2)cc1 | -12.9% (inactive)
Cc1cc(C(=O)Cn2cnc3cc([N+](=O)[O-])ccc3c2=O)c(C)n1CC1CCCO1 (stereo not drawn) | -2.94% (inactive)
O=C(C1=C[C@H](c2coc3ccccc3c2=O)C[C@H](OCc2ccc(CO)cc2)O1)N1CCN(Cc2ccccc2)CC1 | 7.51% (inactive)
CCOc1cc(C)c(Cl)cc1S(=O)(=O)n1nnc2ccccc21 | 42.2% (active)
O=c1oc2ccccc2cc1-c1cn(-c2ccccc2)c(=S)[nH]1 | 76.9% (active)
CC(C)(C)c1ccc(Oc2ccc(N)cc2)cc1 | 64.1% (active)
CCCCn1c(O)c(N=NC(=O)Cn2c(C(F)(F)F)nc3ccccc32)c2ccccc21 | -1.73% (inactive)
Cc1cccc(OCCNC(=S)NC(=O)c2cccnc2)c1 | -6.17% (inactive)

Structure (SMILES) | inhibition
OCCC1CN(Cc2cccc(O)c2)CCN1CCc1ccccc1 (stereo not drawn) | 8.18% (inactive)
Cc1nc(CN2CCN(C(=O)CCc3nnc(Cc4c[nH]c5ccccc45)o3)CC2)cs1 | 0.65% (inactive)
CCc1nnc(NC(=O)CCCSc2nc3ccccc3[nH]2)s1 | 20.4% (inactive)
C=CCn1c(C)cc(C2=NNC(=NCC)SC2)c1C | 94.7% (active)
CCn1c(/C=N/NC(=O)c2ccc(OC)cc2)nc2ccccc21 | 1.5% (inactive)
Cc1noc(C)c1/C=N/Nc1ccc2ccccc2n1 | -64.7% (inactive)
Cn1c(NC(=O)c2ccc3c(c2)OCO3)cc(=O)n(C)c1=O | 0.99% (inactive)
COc1ccc(N2C(=O)CC(SC(C)C)C2=O)cc1 (stereo not drawn) | 2.11% (inactive)
C(=N\Nc1ccc2ccccc2n1)/c1ccc2c(c1)OCO2 | 68.7% (active)
CCOc1ccc(OCc2ccc(C(=O)Nc3cccc(C)n3)o2)cc1 | -24.1% (inactive)
COc1ccc([C@H]2[C@H](C(C)=O)N3N=Cc4ccccc4C3C23C(=O)OC(C)(C)OC3=O)cc1 (stereo partly drawn) | -13.7% (inactive)
CCOc1c(Cl)cc(/C=N/O)cc1OC | 5.54% (inactive)
CCOc1cc(/C=C(/C#N)c2ccc(Cl)cc2)cc(Cl)c1OCC(=O)O | 47.4% (active)
C=CCN(C(=O)c1cc(C)cc(C)c1)C1(C(=O)Nc2ccccc2)CCN(C(C)C)CC1 | -4.59% (inactive)
CCCOc1cc(C)c(S(=O)(=O)n2nnc3ccccc32)cc1C | -0.4% (inactive)
COc1ccc(-c2cn3ccsc3n2)cc1 | -38.6% (inactive)
CCc1cc2c(SCC(=O)Nc3ncc(Cl)c(C)c3Cl)ncnc2s1 | -4.22% (inactive)
O=C(O)CSc1nnc(-c2ccc3c(c2)OCO3)n1-c1ccccc1 | -5.92% (inactive)
CC(=O)NC(Cc1ccc(F)c(F)c1)C(=O)NC1CCN(c2nnnn2-c2ccccc2)CC1 (stereo not drawn) | 5.49% (inactive)
CCOC(=O)CN/C=C(\C#N)c1ccc(F)cc1 | 1.52% (inactive)
CC(CC(=O)O)CC(=O)NNC(=O)c1cccc(Br)c1 (stereo not drawn) | -8.27% (inactive)
Fc1ccc2[nH]c3c(N4CCN(Cc5ccc6c(c5)OCO6)CC4)ncnc3c2c1 | 45.1% (active)
COc1ccc2c(CC(=O)OCC(=O)Nc3ccccc3[N+](=O)[O-])coc2c1 | 0.3% (inactive)
